# Assay outcomes (PubChem)
# TEAD-YAP inh: TEAD-YAP interaction inhibition | HEK-TIYL cells, TEAD-Gal4/YAP UAS-luciferase luminescence | inhibition, % at 9.12 µM | actives 1.4% (n = 640,000) | AID 1259422; in the data active = inhibition above about 32%;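 also: 0% = median of test compound wells and 100% = reference inhibitor wells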
# GPR151 activ: activates the human receptor GPR151; Q8TDV0; actives 1% (n = 650,000); PathHunter beta-arrestin GPR151 cells, luminescence; activation, % at 11.2 µM; in the data active = activation above about 4.9%;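 also: 0% = median of compound wells and 100% = cells with positive control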
# FBW7 act: activators of human E3 ligase FBW7; normalized activity (activation), % at 26.1 µM; actives 0.13% (n = 650,000); Q969H0; AlphaScreen FBW7–phospho-cyclin E peptide binding, activator screen; in the data active = normalized activity above about 1.9%;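 also: purified mutant Fbw7 with reduced substrate affinity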
# MITF inh: inhibitors of human MITF. AlphaScreen MITF homodimerization, bead proximity signal. actives 0.91% (n = 650,000). O75030. inhibition, % at 2.6 µM. AID 1259374; in the data active = inhibition above about 50%;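 also: 0% = vehicle wells with protein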
# Target sequence (O75030 whole entry, looked up): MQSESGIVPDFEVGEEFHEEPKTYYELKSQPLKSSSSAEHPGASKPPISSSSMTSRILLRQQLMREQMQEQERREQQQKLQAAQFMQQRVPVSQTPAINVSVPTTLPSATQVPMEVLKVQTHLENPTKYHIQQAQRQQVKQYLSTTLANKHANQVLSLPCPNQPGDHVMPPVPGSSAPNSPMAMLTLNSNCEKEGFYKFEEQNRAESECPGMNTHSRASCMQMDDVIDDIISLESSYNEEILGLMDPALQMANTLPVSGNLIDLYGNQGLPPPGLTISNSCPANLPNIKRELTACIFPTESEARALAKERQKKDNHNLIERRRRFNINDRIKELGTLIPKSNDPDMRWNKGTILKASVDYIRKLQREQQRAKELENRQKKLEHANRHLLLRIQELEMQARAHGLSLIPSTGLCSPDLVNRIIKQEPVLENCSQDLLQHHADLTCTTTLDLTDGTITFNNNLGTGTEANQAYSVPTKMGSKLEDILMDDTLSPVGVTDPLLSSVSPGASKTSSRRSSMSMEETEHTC
# * hit, by the source's call. The list is not random: actives were taken first. Their share in the collection is about 3.5%.
SMILES,TEAD-YAP inh,GPR151 activ,FBW7 act,MITF inh
O=C(/C=C/Nc1ccc(F)cc1F)c1ccco1,64*,-2,0,3
Cc1ccc(C)c(OCC(=O)Nc2ccccc2C(N)=O)c1C,48*,-2,1,9
COc1cc(NC(=O)c2cccc(-c3cccc(C(C)=O)c3)c2)cc(OC)c1OC,30,3,0,-2
CCN1CCN(c2ncn(-c3ccc(Nc4nccc(-c5cc(N6CCOCC6)cc(C(F)(F)F)c5)n4)cc3)n2)CC1,-6,-1,0,7
N#Cc1cc(-c2ccnc(Nc3ccc(N4CCC(O)CC4)cc3)n2)cc(N2CCOCC2)c1,47*,0,0,13
O=C(COc1ccc(Oc2ccccc2)cc1)NCc1cn2ccccc2n1,55*,-1,0,14
FC(F)(F)c1ccc(Cn2cnc3c(NC4CC4)nc(Nc4ccccc4)nc32)cc1,35*,-1,0,16
Cc1ccc(O)c(/C=N/NC(=O)c2ccccc2)c1,59*,-2,-2,26
O=C(Nc1ccccc1O)c1cccc(N2C(=O)c3ccccc3C2=O)c1,-7,0,0,-3
N/C(=N\OC(=O)c1ccccc1-c1ccccc1)c1cccnc1,5,0,0,8
COc1ccc(CCNc2cc(N3CCN(S(=O)(=O)N(C)C)CC3)ccc2[N+](=O)[O-])cc1OC,39*,2,0,5
CN(C)C(=O)CSc1nnc(Cc2cccs2)n1C1CCCCC1,-6,1,0,0
CC(C)(C)c1ccc(NC(=O)Nc2ccccc2NC(=O)c2ccccn2)cc1,68*,0,-1,-2
Cc1ccc(-c2noc(CCC(=O)NC3CCCC3)n2)cc1,-1,-2,1,31
Oc1c(Cl)cc(CN2CCN(c3cccc(C(F)(F)F)c3)CC2)c2cccnc12,70*,-1,0,38
COCCn1c(C)cc(C(=O)COC(=O)c2cccc(O)c2)c1C,62*,-11,0,-6
CCc1cc(-c2nc(N)ncc2-c2ccc(Br)cc2)c(O)cc1OC,-3,0,0,1
COc1cc(OC)cc(-c2cc3nc4c(c(NCc5cccnc5)n3n2)CCC4)c1,45*,0,0,-4
Cc1ccc(-c2cn3ccccc3n2)cc1,53*,-9,0,14
CCOC(=O)c1c(C)oc2ccc(N(C(=O)c3ccncc3)S(=O)(=O)c3ccc(C)cc3)cc12,48*,1,0,-2
C=CCn1c(C)cc(C2=NNC(=Nc3ccccc3)SC2)c1C,-43,0,1,18
Cc1cc(C)c2oc(-c3cccc(NC(=O)c4ccc([N+](=O)[O-])o4)c3C)nc2c1,6,1,0,7
C=CCOc1ccc(C(=O)Nc2ccccn2)cc1,52*,-8,0,10
COc1ccc(C(=O)Nc2ccc(-c3csc(C)n3)cc2)c(OC)c1,-31,-1,0,-10
CC(c1ccco1)N(C)Cc1ccc(C(N)=O)c(=O)[nH]1 (stereo not drawn),3,0,0,-2
SMILES,TEAD-YAP inh,GPR151 activ,FBW7 act,MITF inh
O=C(Nc1cccc([N+](=O)[O-])c1)c1cccc(S(=O)(=O)Nc2cccc(F)c2)c1,16,0,0,-16
COc1ccc(-c2nc(NCCN(C(C)C)C(C)C)c3ncn(-c4ccsc4)c3n2)cn1,35*,-1,0,13
Cc1ncsc1CCOC(=O)CC12CC3CC(CC(C)(C3)C1)C2,-13,-1,1,17
C=CCN1C(=O)/C(=C/c2cc(C)n(-c3ccc(C(=O)OC)cc3)c2C)C(=O)NC1=S,11,-1,0,12
O=C(CSc1nc2ccc(N3C(=O)c4ccccc4C3=O)cc2s1)Nc1ccc2c(c1)oc1ccccc12,7,-1,0,16
CCOc1coc(C(=O)Nc2cc(C)ccc2OC)cc1=O,-4,-1,0,13
O=C(/C=C/c1cccs1)N1CCc2ccccc21,70*,-6,0,18
O=C(CCSc1ccc(Cl)cc1)Nc1nc(-c2ccccn2)cs1,34*,4,0,1
COC(=O)c1ccc(NC(=O)C2CC(=O)N(Cc3ccc4c(c3)OCO4)C(=Nc3ccc(F)cc3)S2)cc1 (stereo not drawn),3,0,0,-10
CN(C)c1ccc(/C=C/c2sc3ccc4ccccc4c3[n+]2C)cc1,53*,-1,0,18
CCOC(=O)c1cc2c(=O)n3ccccc3nc2n(C2CCCCC2)c1=NC(=O)c1ccc(F)cc1,-4,0,0,0
CCN(CC)c1ncnc2c1cnn2-c1cccc(C)c1,60*,1,0,4
Cc1ccc(NC(=O)CN(c2ccc(I)cc2)S(C)(=O)=O)cc1,-64,-2,0,-19
CCOC(=O)c1[nH]c2c(c1C)C(=O)CC(c1ccccc1)C2 (stereo not drawn),47*,0,0,-10
